SMILES strings stand for the structures. Screen size: about 580,000 compounds; about 6,100 (1.1%) were called active. About 15% were inconclusive and are not listed. The entries come from a sample that favours actives as a whole. Values without a mark were called inactive. Calls follow the shape of the dose curve; as a rule, active = well fitted inhibition curve with a large enough effect; inconclusive = small, poorly fitted or top-dose-only effect, or another doubt; inactive = no such curve, though single readings can be large or run the other way.
% is scaled to controls: 0 for no effect and ±100 for the full control effect; potency is read from the fitted curve at half-maximal effect.

This assay deals with Polyunsaturated fatty acid lipoxygenase ALOX12 (Homo sapiens) (UniProt P18054). Description: Primary qHTS assay for inhibitors of human arachidonate 12S-lipoxygenase (ALOX12): Round 2. Particulars: purified 12hLO, xylenol orange hydroperoxide absorbance; series mostly up to 108 µM; activity change, negative = inhibition: at the top concentration. The essentials: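 Hydroperoxide product was detected by ferrous iron/xylenol orange as the 573 to 405 nm absorbance ratio. Arachidonic acid at 40 uM (final) was turned over for 30 min at room temperature by 150 nM human 12hLO, pH 7.0 Hepes buffer, after 15 min compound preincubation.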
Sequence of Polyunsaturated fatty acid lipoxygenase ALOX12 (Homo sapiens) (P18054 whole entry, looked up): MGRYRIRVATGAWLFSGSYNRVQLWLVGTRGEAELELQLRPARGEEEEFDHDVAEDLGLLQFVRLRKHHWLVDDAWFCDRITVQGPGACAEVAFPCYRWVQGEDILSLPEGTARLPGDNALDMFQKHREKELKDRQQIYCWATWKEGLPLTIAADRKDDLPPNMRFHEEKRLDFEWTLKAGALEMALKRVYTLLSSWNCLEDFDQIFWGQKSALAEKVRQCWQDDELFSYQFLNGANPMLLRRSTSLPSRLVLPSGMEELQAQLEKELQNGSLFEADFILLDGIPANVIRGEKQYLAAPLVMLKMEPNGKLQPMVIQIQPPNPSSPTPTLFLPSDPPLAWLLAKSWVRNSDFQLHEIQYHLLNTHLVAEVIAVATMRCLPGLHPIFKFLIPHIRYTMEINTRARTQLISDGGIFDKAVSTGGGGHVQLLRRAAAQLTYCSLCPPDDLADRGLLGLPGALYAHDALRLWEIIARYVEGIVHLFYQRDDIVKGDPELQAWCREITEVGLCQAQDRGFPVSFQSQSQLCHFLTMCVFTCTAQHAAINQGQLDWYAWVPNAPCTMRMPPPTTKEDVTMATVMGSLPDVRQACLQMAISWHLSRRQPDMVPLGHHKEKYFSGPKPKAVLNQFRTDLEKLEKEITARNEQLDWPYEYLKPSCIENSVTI
In the case of `N#Cc1ccccc1Sc1ccccc1C(=O)OCC(=O)NC1CCCCC1`, the “activity change, negative = inhibition” value is -7.61%.
Still for that read-out and setting: the figure for `CCc1ccc(N/C(N)=N/c2nc(C)cc(C)n2)cc1` is -18.2%; for `Cc1ccc(C2(C(=O)N3C[C@@H](CN4CCCCC4)[C@@H](CO)C3)CC2)cc1` it is -8.28%; for `O=C(Nc1ccc2nc(SCCOc3ccccc3)sc2c1)c1ccco1` it is -28.3%.
With `CC1CCN(CCCNC(=O)c2cc(=O)c3ccccc3o2)CC1`, the “activity change, negative = inhibition” value is -3.13%.
In the case of `O=C(CC(NC(=O)c1ccccc1)c1ccccc1)NC12CC3CC(CC(C3)C1)C2` (stereo unspecified), the “activity change, negative = inhibition” value is 56.1%.
As for `CCOC(=O)C(NC(=O)c1ccccc1)(OC(C)C)C(F)(F)F` (stereo unspecified), the “activity change, negative = inhibition” value is 3.32%.
Take `CCc1nnc(NC(=O)C2CC(=O)N(c3ccc4c(c3)OCCO4)C2)s1` (stereo unspecified): the “activity change, negative = inhibition” value was 6.52%.
Take `COc1ccc2c(C)c(CCC(=O)N3CCN(C)CC3)c(=O)oc2c1`: the “activity change, negative = inhibition” value was -5.95%.
In the case of `CC(Sc1cc(F)ccc1F)C(=O)Nc1ccnn1C(C)C` (stereo unspecified), the “activity change, negative = inhibition” value was -13.5%.
Take `O=C(Oc1ccc2cc(-c3ccccc3)c(=O)oc2c1)N1CCOCC1`: the “activity change, negative = inhibition” value was -0.175%.
The same measure, in the same setting: next, `COc1cc(C(=O)Nc2ccc(C(=O)O)cc2)c2ccccc2n1`: -3.94%; `COCCCNC(=O)c1ccc(-c2c(C)noc2C)c2ccoc12`: 8.36%.
On to `CCn1nc(C(=O)Nc2ccccn2)c2ccccc2c1=O`, for which the “activity change, negative = inhibition” value is -0.227%.
Turning to `COC(=O)C(NC(C)=O)(Nc1nc2c(s1)CCCC2)C(F)(F)F` (stereo unspecified), the Potency was 17.8 µM (active).
In the case of `COC(=O)Cc1cc(=O)n(-c2nc3ccccc3s2)[nH]1`, the Potency was 6.31 µM (active).
Regarding `O=C(Nc1cccnc1)[C@@H]1C[C@@H](c2ccc(F)cc2)N([S+](=O)([O-])c2ccccc2)C1`, the activity change, negative = inhibition is 10.5% [at 176 µM].
With `CC1(OC(=O)C2CCCC2)C(=O)C=C2C=C(c3ccc(C#N)cc3)OC=C2C1=O` (stereo unspecified), the Potency was 10 µM (active).
As for `COc1ccc(C)cc1NC(=O)NC(C(=O)N1CCc2ccccc21)C(C)C` (stereo unspecified), the “activity change, negative = inhibition” value was -18.5%.
Regarding `N#Cc1c(-c2ccc(F)cc2)cc(C2CC2)nc1SCC(=O)c1cccs1`, the “activity change, negative = inhibition” value was -10.2%.
Still for that read-out and setting: next, `CN(Cc1cccs1)C(=O)C1CCC1`: 6.4%; `Oc1ccccc1CN1C[C@H](O)C[C@H]1c1nc(Cc2ccc(F)cc2Cl)no1`: -13.1% [at 176 µM].
In the case of `CCC(=O)Oc1ccc2cc(-c3ccccc3)c(=O)oc2c1`, the “activity change, negative = inhibition” value was 20.5%.
Consider `N#Cc1c(-c2cccs2)nc(SCC(=O)c2ccc(Br)cc2)[nH]c1=O`, for which the Potency was 7.08 µM (active).
For `CC(C)Oc1ccc(C(=O)NC(C)(C)CO)cc1`, the “activity change, negative = inhibition” value was -27.6%.
Turning to `N#Cc1ccccc1S(=O)(=O)N1CCN(C(=O)c2cc(-c3ccccc3)nn2-c2ccccc2)CC1`, the “activity change, negative = inhibition” value is -13.3%.
`CCc1c(C)sc(NC(=O)c2cccs2)c1C(N)=O`: the Potency is 20 µM (active).
For the compound `O=C(Nc1ccc(Br)c2cccnc12)c1ccc(Cn2cc([N+](=O)[O-])cn2)o1`, the Potency was 15.8 µM (active).
With `COCCn1c(SCc2cccc(Br)c2)nnc1-c1ccccc1`, the “activity change, negative = inhibition” value was 0.725%.
For `COc1ccc2c(C)c(CC(=O)NCCc3ccccc3)c(=O)oc2c1`, the “activity change, negative = inhibition” value was -30.1%.
For `O=C1C(Cl)=C(Oc2ccccc2)C(=O)c2ccccc21`, the Potency was 11.2 µM (active).
As for `c1ccc(-c2noc(-c3ccco3)n2)cc1`, the “activity change, negative = inhibition” value was 1.51%.
For `CCCOc1ccc(C2C(C(=O)c3ccc(C)o3)=C(O)C(=O)N2CCCn2ccnc2)cc1` (stereo unspecified), the “activity change, negative = inhibition” value was -23.1%.
As for `CCNc1nc(C(F)(F)F)c(C(=O)OCC)s1`, the “activity change, negative = inhibition” value was 40.4%.
Turning to `COc1cc(Br)c(/C=C(/C#N)C(=O)c2ccccc2)cc1O`, the Potency was 10 µM (active).
With `CC(C)(C)C(=O)N1CCC(c2nn(-c3ccc(F)cc3)c(=O)[nH]2)CC1`, the “activity change, negative = inhibition” value was 3.33% [at 176 µM].
Regarding `Cc1ccc(S(=O)(=O)N2CCCC(C(=O)O)C2)cc1F` (stereo unspecified), the “activity change, negative = inhibition” value is -9.4%.
For the compound `S=c1[nH]nc(-c2cc(-c3ccsc3)n[nH]2)n1-c1ccccc1`, the Potency is 15.8 µM (active).
On to `O=C(OCc1ccc(F)cc1)c1cnc2ccccc2n1`, for which the Potency is 1.26 µM (active).
In the case of `C=CCc1ccc(OCC(O)CN2CCN(Cc3ccccc3)CC2)c(OC)c1` (stereo unspecified), the “activity change, negative = inhibition” value was -23.6%.
In the case of `Cn1nc(C2CCN(C(=O)c3cccc(Cl)c3)CC2)[nH]c1=O`, the “activity change, negative = inhibition” value is 47.3% [at 176 µM].
Take `O=C(c1ccccc1)c1cccn1CC(=O)N1CCN(c2ccc(F)cc2)CC1`: the “activity change, negative = inhibition” value was 439%.
On the same count and under the same terms, next, `Cc1ccc(-n2ccc(C=O)c2)c(C)c1`: 9.12%; `CCCc1cc(=O)oc2c(C)c(OCC(=O)c3ccc(-c4ccccc4)cc3)ccc12`: 8.56%.
Regarding `Cc1ccsc1C1C(C#N)=C(N)OC2=C1C(=O)CC(C)C2` (stereo unspecified), the “activity change, negative = inhibition” value is -15.6%.
For `CCc1nnc(SCC(=O)Nc2ccccc2OC)n1-n1cccc1`, the “activity change, negative = inhibition” value was 0.0227%.
With `FC(F)(F)c1cccc(N/N=C/c2ccccc2)c1`, the Potency is 3.55 µM (active).
`Oc1cc2c(cc1O)CN(C(=S)NCCc1ccc(Cl)cc1)CCC2`: the Potency was 17.8 µM (active).
In the case of `CCN(c1ccc(NC(=O)c2cnc3ccccc3n2)cc1)C(C)C`, the “activity change, negative = inhibition” value was -1.28%.
Regarding `COc1cc(C(=S)NCc2ccccc2)cc(Br)c1O`, the Potency is 39.8 µM (active).
As to `CC(C)C[C@@H]1N[C@H](C(=O)NCc2ccc(F)cc2)Cc2cn(C)c3cccc1c23`, the “activity change, negative = inhibition” value is 23.5% [at 176 µM].
As for `CC(=O)c1ccccc1NCC(=O)NCC(F)(F)F`, the “activity change, negative = inhibition” value is -15.2%.
Turning to `COc1cccc(-c2cc(C(=O)NCCC(C)C)c3ccccc3n2)c1`, the “activity change, negative = inhibition” value is 14.8%.
As to `CCN(CC)S(=O)(=O)c1ccc(-c2csc(-c3ccc(OC)c(OC)c3)n2)cc1`, the “activity change, negative = inhibition” value is -13.9%.
`COc1cc(C2CC(=O)N3CN(Cc4ccccc4)CSC3=C2C#N)ccc1OCc1ccccc1` (stereo unspecified): the Potency was 14.1 µM (active).
Regarding `Cc1ccccc1CN(C)C(C)c1nc(-c2cccs2)no1` (stereo unspecified), the “activity change, negative = inhibition” value was 11%.
For `Cc1oc(-c2nc(C#N)c(N3CCCCCC3)o2)cc1S(=O)(=O)N1CCCCC1`, the “activity change, negative = inhibition” value was -3.56%.
Still for that read-out and setting: next, `N#Cc1ccccc1CN1C(=O)S/C(=C/c2cccn2-c2cccc(C(=O)O)c2)C1=O`: 29.1%.
As for `Cc1nn(-c2ccc(F)cc2)c(Oc2ccccc2F)c1CCC(=O)NCC1CCCO1` (stereo unspecified), the “activity change, negative = inhibition” value is 48.6%.
As to `C=CCN(C)C(=O)C[C@@H]1c2nc(NC(=O)c3ccc(C(C)(C)C)cc3)sc2C[C@@H]2[C@](C)(CO)[C@H](O)CC[C@]21C`, the “activity change, negative = inhibition” value is -2.6%.
The same measure, in the same setting: the figure for `O=C(NC(Cc1ccccc1)C(=O)O)c1cccc(C(F)(F)F)c1` (stereo unspecified) is -18.9%; for `COc1ccc(OC(=O)CCc2ccc3c(c2)OCCO3)cc1` it is -53.4%.
With `O=C(Oc1ccccc1Cl)c1ccc(N2CCOCC2)c([N+](=O)[O-])c1`, the “activity change, negative = inhibition” value was -10%.
On the same count and under the same terms, next, `CCOc1cc2ccccc2cc1C(=O)N1CCN(CC(=O)Nc2cccc(F)c2)CC1`: 0.995%.
On to `CCCCCC1CCC(C(=O)Oc2ccc(C#N)cc2)CC1` (stereo unspecified), for which the “activity change, negative = inhibition” value is 1.66%.
On the same count and under the same terms, next, `COC(=O)c1ccc2nc(C3CCCCC3)c(Cc3cccc(F)c3)n2c1`: -27.2%.

The values above are taken from PubChem BioAssay AID1671190 (National Center for Advancing Translational Sciences (NCATS), 2021).
